Source: PubChem BioAssay
Pf growth 48h – Primary qHTS for delayed death inhibitors of the malarial parasite plastid, 48 hour incubation; P. falciparum luciferase growth in erythrocytes, 48 h; Potency, µM (top dose mostly 28.7 µM), actives largely listed as inhibitors; hit rate 5.9% among 310,000
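First compound was added to culture medium, then infected red cells at 0.1% parasitemia and 2% hematocrit (final). After incubation at 37 C under 5% CO2, luciferase detection reagent was dispensed and light output recorded.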
NS1 function inh – qHTS Assay for Inhibitors of Influenza NS1 Protein Function | Potency, µM (top dose mostly 46.1 µM) | hit rate 0.4% among 270,000 | AID 2326, 2010; calls by dose curve; note: actives are rising curves; nearly all actives have a fitted effect of over 50% in size
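In this qHTS, NS1 from influenza A is expressed in budding yeast, where it slows growth. Cells are switched from glucose to 2% galactose medium (pH 6.0, -URA), treated with compound, and growth recovery is read at OD600.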
Cycloheximide cs – Cycloheximide Counterscreen for Small Molecule Inhibitors of Shiga Toxin | cell reporter, cycloheximide protein synthesis inhibition counterscreen | max response, % | hit rate 12% among 300,000 | AID 2314, 2010; in the data active = max response mostly above about 13%, no sharp cut-off; inactive = mostly below about 14%; note: read at 38.3 µM for the half of the compounds with a filed dose
Pf growth 96h – Primary qHTS for delayed death inhibitors of the malarial parasite plastid, 96 hour incubation; P. falciparum luciferase reporter growth, 96 h; Potency, µM (titrated, usually from 28.7 µM), actives largely listed as inhibitors; hit rate 6.9% among 320,000
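Two-generation exposure (96 h) targets delayed-death phenotype. Reporter parasites carrying integrated firefly luciferase, in red cells at 2% hematocrit and 0.05% parasitemia final, kept at 37 C, 5% CO2; luminescence loss indicates inhibition.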
Sm TGR block – qHTS Assay for the Inhibitors of Schistosoma Mansoni Peroxiredoxins. Schistosoma mansoni thioredoxin glutathione reductase (TGR), Q962Y6. purified TGR, DTNB reduction, TNB absorbance 405 nm. Potency, µM (series often up to 114 µM), usual class: inhibitors. hit rate 3% among 360,000. AID 485364, 2010; note: nearly all actives have a fitted effect of over 60% in size
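Kinetic colorimetric format: TGR-catalysed, NADPH-driven DTNB reduction monitored via TNB absorbance. Enzyme dispensed at 20 nM; compound exposure 15 min at room temperature before reaction start.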
Shiga toxin inh – A qHTS for Small Molecule Inhibitors of Shiga Toxin | hit rate 9.2% among 290,000 | Vero cells, Shiga toxin protein synthesis inhibition reporter | AID 2315, 2010 | inhibition, % at 38.7 µM; in the data active = inhibition mostly above about 28%, no sharp cut-off; inactive = mostly below about 43%
A number is an active result; 0 = inactive; ? = inconclusive; - = not tested or not shown; [ ] = another dose, or the depositor's remark. This is a sample that favours compounds with a hit; in the whole collection about 21% have one here. Unless noted, calls come from the whole dose curve; as a rule, active = well fitted curve in the direction sought with a large enough effect; inconclusive = small, poorly fitted or top-dose-only effect, or another doubt; inactive = no such curve, though single readings can be large; an effect the other way counts as inactive or inconclusive.

SMILES	Pf growth 48h	NS1 function inh	Cycloheximide cs	Pf growth 96h	Sm TGR block	Shiga toxin inh
Cc1ccc(Nc2nc(N)nc(CN3CCN(c4ccccc4F)CC3)n2)cc1	?	?	0	6.6µM	0	0
CC(=O)Oc1ccc2c(c1)O/C(=C\c1ccncc1)C2=O	0	0	0	?	0	0
CC1(C)CC2CC(C)(CN2C(=O)COC(=O)CNC(=O)c2ccc(Cl)c(Cl)c2)C1 (centres undefined)	0	0	0	?	0	0
O=c1nc(Nc2ccc(OCc3ccccc3)cc2)sc2ncccc12	0	-	0	0	0	0
O=C(Nc1ccc2c(c1)C(=O)OC2)c1ccc(Cl)cc1	0	0	18	0	0	0
Cc1cc(C)c(NC(=O)NC(=O)C(Cl)(Cl)Cl)c(C)c1	0	0	0	0	0	0
COc1ccc(NC(=O)Nc2cc(C(C)(C)C)on2)cc1OC	0	0	0	0	0	0
Cc1ccc(NC(=O)Cn2c(=O)c(C)nc3ccccc32)cc1	0	0	0	0[5.75 µM]	0	0
CCN1c2ccccc2NC2C1C(C(C)=O)C(=O)N2c1ccc(Cl)cc1 (centres undefined)	13µM	0	0	0	0	0
COc1ccccc1CN(C(=O)c1cnccn1)C(C(=O)NC1CCCCC1)c1cc(OC)c(OC)c(OC)c1 (centres undefined)	?	0	0	0	0	0
Cc1ccnc(NC(=O)/C=C/c2cccs2)c1	0	0	49.9	0	0	97.4
CCOC(=O)C1(Cc2ccccc2C)CCCN(C(=O)c2ccccn2)C1 (centres undefined)	0	0	40	?	?	71
Cc1ccc(/C=C/c2nc3ccccc3[nH]2)o1	0	-	40	?	3.5µM	51
CN1C(=O)C(=Cc2ccc(OCC(=O)Nc3ccccc3)cc2)C(=O)N(C)C1=O	0	0	49.7	0	0	75.1
CC(C)c1cc(Br)ccc1OCCN1C(=O)NC(C)(C)C1=O	?	0	0	0	0	0
COc1ccccc1N1CCN(c2nc3c(C)cccn3c(=O)c2C=O)CC1	?	0	0	?	0	0
Cc1onc(C(=O)NC2CCCCC2)c1[N+](=O)[O-]	0	0	0	?	0	0
Cc1[nH]c2ccccc2c1C1(O)C(=O)N(Cc2ccccc2)c2ccc(Cl)cc21 (centres undefined)	-	-	-	-	0	-
CCC(=O)N1CCc2cc(S(=O)(=O)NCCC(=O)NCc3ccc(OC)cc3)ccc21	-	-	-	-	0	-
O=C(/C=C/c1ccccc1)c1ccc2c3c(cccc13)CC2	0	0	30	?	0	74
Cc1cccc(Nc2nc(N)nc(CN3CCN(c4ccc(F)cc4)CC3)n2)c1	?	0	0	10µM	0	0
CCOC(=O)c1[nH]c(C)c(C(=O)NCCc2ccccc2)c1C	-	-	-	-	0	-
Cc1ccc(CNS(=O)(=O)c2ccc(C(F)(F)F)cc2)n1C	?	0	0	0	15.8µM	0
COc1cc(C(=O)N(Cc2ccc(F)cc2)C2CCS(=O)(=O)C2)cc(OC)c1OC (centres undefined)	?	0	0	8.28µM	0	0
CCc1ccc(/C=C2\Oc3cc(OC(=O)N4CCOCC4)ccc3C2=O)cc1	?	0	0	10µM	0	0
SMILES	Pf growth 48h	NS1 function inh	Cycloheximide cs	Pf growth 96h	Sm TGR block	Shiga toxin inh
CCc1ccc(NC(=O)Nc2cccs2)cc1	0	0	20	0	0	56
COc1cccc(NC(=O)CSc2nc3c(sc4ccccc43)c(=O)n2CCCN2CCCC2)c1	10µM	0	16	0	0	39
CCN(CC)c1ccc(/C=N/NC(=O)C(O)(c2ccccc2)c2ccccc2)o1	?	0	0	?	14µM	0
COc1ccc(-c2c(C#Cc3ccsc3)c3cc(-c4ccc(OC)c(F)c4)ccc3n2C)cc1	0	-	-	?	0	-
COC(=O)CSc1nc2ncc(Cl)cc2[nH]1	0	0	0	13.1µM	0	0
COCC(=O)Nc1nc2ccc(C)cc2s1	0	0	52	-	0	65
CN1C[C@@H]2C(c3ccc(C(F)(F)F)cc3)C3(c4ccc(C#N)cc4)CC2(C3)[C@H]1c1ccccc1 (some centres undefined)	12µM	0	0	12µM	0	0
C/C(=N\Nc1nc2ccccc2s1)c1cccs1	0	?	89	0	0	73
CC(C)(C)c1ccc(CN2C(=O)CSC2=O)cc1	0	-	0	?	0	0
CC(=O)N1CCCN(Cc2cn(-c3cccc(C)c3)nc2-c2cccc(F)c2)CC1	?	0	0	?	0	0
O=C(c1ccoc1)N1CCCC(Nc2ccc(F)c(F)c2)C1 (centres undefined)	0	0	0	0	0	0
CCn1c(N)c(C(=O)NCCOC)sc1=S	-	0	0	0	0	0
COc1ccc(-c2cc(C(F)(F)F)nc(N3CCOCC3)n2)cc1OC	?	0	0	?	0	0
COc1cc(OC)cc(-c2c(C#Cc3ccsc3)c3cc(-c4ccc5c(c4)OCCO5)ccc3n2C)c1	?	-	-	2.6µM	0	-
O.O.[Mn].[Mn].[Mn].[OH-].[OH-]	-	-	0	-	-	0
CC(C)=CCN1CCN(Cc2cccn2-c2nccs2)CC1CCO (centres undefined)	0	0	0	10.4µM	0	0
CCC1(c2ccccc2)NC(=O)N(CC(=O)Nc2cccc(S(=O)(=O)N3CCCC3)c2)C1=O (centres undefined)	?	-	-	0	0	-
Cc1cc(N2C(=O)C(=O)/C(=C(/O)c3ccc(F)cc3)C2c2ccc(F)cc2)no1 (centres undefined)	0	0	0	0.828µM	0	0
O=C(OC1CCc2ccccc2C1=O)c1ccccc1O (centres undefined)	0	0	40.6	-	0	90.2
CC(=O)c1ccc(N2CCN(C(=O)COc3ccccc3F)CC2)c(F)c1	?	0	0	?	0	0
CCc1cc(=O)oc2c(CNCc3c(F)cccc3Cl)c(O)ccc12	9.28µM	0	0	?	0	0
Cc1cc(=S)nc(-c2ccccn2)[nH]1	10µM	0	0	3.7µM	0	0
Cc1ccccc1-c1nn2c(=O)cc(CN3CCN(C(=O)/C=C/c4ccccc4)CC3)nc2s1	-	-	-	-	40µM	-
O=C(CSc1ccsc1[N+](=O)[O-])NCc1ccccc1	0	-	44	15µM	?	112
O=Cc1c(Sc2ccccn2)nc2ccccn2c1=O	?	0	0	?	0	0
SMILES	Pf growth 48h	NS1 function inh	Cycloheximide cs	Pf growth 96h	Sm TGR block	Shiga toxin inh
CCCC(=O)Nc1ccc(-c2ccc(NC(=O)CCC)cc2)cc1	0	0	0	0	0	0
Cn1ccnc1C1CCCCN1Cc1nc(-c2ccc3c(c2)OCO3)no1 (centres undefined)	0	0	0	0	0	0
O=C(CC1C(=O)CCCC1=O)c1ccccc1	0	-	0	0	40µM	0
COc1ccccc1N1CCN(CCCCNS(=O)(=O)c2cccc3c(N(C)C)cccc23)CC1	-	0	-	-	-	-
OC(c1ccccc1)c1nc2ccccc2n1Cc1c(F)cccc1Cl (centres undefined)	-	-	-	-	0	-
Cc1ccc(C(=O)Nc2ccc3nccnc3c2)cc1	0	0	24.5	0	0	48.0
COc1ccc(C2=C(CN(C)C)C(c3ccccc3)c3ccccc3O2)cc1 (centres undefined)	4.7µM	0	0	2.6µM	0	0
CCC(C)Nc1nc(N)c([N+](=O)[O-])c(Nc2ccccc2OC)n1 (centres undefined)	12µM	0	0	10µM	0	0
